We go through 22 compounds from paper PMC5540273 (PLoS ONE, 2017).

Among the test systems are MAP3K15; MAP3K1; MAP3K2; MAP3K3; MAP3K4; MAP4K2; MAP4K3; MAP4K4; MAP4K5; MAPKAPK2.
Settings in all cases: concentration: 1 μM, replicates: in singlicate; n = 1

The structures appear in SMILES notation.
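Note: KINOMEscan kinase panel screen.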

With `COC(=O)Nc1nc2ccc(Oc3ccc(CC(=O)Nc4cc(C(F)(F)F)ccc4F)cc3)cc2[nH]1` [GW680903], the “%Inh” value in the assay on MAP3K15 amounted to 0%; with MAP3K1 it was 0%; in the assay on MAP3K2 it was 0%; in the assay with MAP3K3, 0%; with MAP3K4 it was 8%; in the assay on MAP4K2, 0%. The “%Inh” value is given as 0% in the assay on MAP4K3, 0% with MAP4K4, 0% in the assay with MAP4K5 and 20% in the assay on MAPKAPK2.

Take `Cl.Cl.NC(CNC(=O)c1cc(Br)c(-c2ccnc3[nH]ccc23)s1)c1ccccc1` (stereo not shown) [GSK1322949]: the “%Inh” value in the assay on MAP3K15 was 16%; in the assay with MAP3K1, 14%; in the assay on MAP3K2, 27%; in the assay on MAP3K3, 15%; in the assay on MAP3K4, 3%; in the assay on MAP4K2 it was 56%. The “%Inh” value stood at 20% in the assay on MAP4K3, 53% in the assay on MAP4K4, 4% in the assay with MAP4K5 and 0% with MAPKAPK2.

For the compound `O=C(Nc1n[nH]c2nc(-c3cccc(O)c3)ccc12)C1CC1` [SB-711805], the “%Inh” value with MAP3K15 is on record as 15%; with MAP3K1 it was 17%; in the assay with MAP3K2 it was 14%; in the assay with MAP3K3, 50%; in the assay with MAP3K4, 0%; in the assay on MAP4K2, 9%. Moreover, the “%Inh” value in the assay with MAP4K3 came to 0%; with MAP4K4, 13%; in the assay with MAP4K5 it was 0%; in the assay on MAPKAPK2, 0%.

Take `CC(C)c1nc(-c2cccc(NS(=O)(=O)c3c(F)cccc3F)c2)c(-c2ccnc(Nc3ccc(N4CCOCC4)nc3)n2)s1.Cl` [GSK1723980]: the “%Inh” value in the assay with MAP3K15 is 7%; in the assay on MAP3K1 it was 13%; in the assay with MAP3K2, 28%; in the assay with MAP3K3, 71%; with MAP3K4 it was 28%; in the assay on MAP4K2, 0%. In addition, the “%Inh” value amounted to 47% in the assay with MAP4K3, 0% in the assay with MAP4K4, 48% in the assay with MAP4K5 and 0% in the assay on MAPKAPK2.

Turning to `O=C(Nc1n[nH]c2cc(-c3cccs3)ccc12)C1CC1` [SB-731284], the “%Inh” value with MAP3K15 stood at 57%; with MAP3K1, 52%; in the assay with MAP3K2, 34%; in the assay on MAP3K3, 44%; in the assay with MAP3K4, 0%; in the assay with MAP4K2 it was 9%. In addition, the “%Inh” value in the assay with MAP4K3 is 0%; with MAP4K4, 13%; with MAP4K5 it was 0%; in the assay with MAPKAPK2, 0%.

Consider `Nc1ncc(-c2cn[nH]c2)c2scc(-c3ccc4c(c3)CCN4C(=O)Cc3ccccc3)c12` [GSK2593067], for which the “%Inh” value in the assay with MAP3K15 is reported as 22%; with MAP3K1 it was 24%; in the assay on MAP3K2, 91%; with MAP3K3, 79%; in the assay with MAP3K4, 86%; with MAP4K2 it was 87%. Further, the “%Inh” value with MAP4K3 came to 98.9%; with MAP4K4, 27%; with MAP4K5, 99.6%; with MAPKAPK2 it was 0%.

Turning to `Cc1ccc(NC(=O)c2ccc(Cl)c(Cl)c2)cc1-c1ccc(C(=O)Nc2ccncc2)cc1` [GSK1398460], the “%Inh” value with MAP3K15 was determined as 0%; in the assay on MAP3K1 it was 8%; in the assay with MAP3K2 it was 1%; in the assay on MAP3K3, 0%; in the assay with MAP3K4 it was 45%; in the assay on MAP4K2 it was 0%. For the same compound, the “%Inh” value with MAP4K3 was determined as 0%; in the assay on MAP4K4 it was 1%; in the assay on MAP4K5 it was 0%; in the assay on MAPKAPK2, 15%.

As to `Cc1ccc(NC(=O)c2ccnc(N3CCCCC3)c2)cc1-c1ccc(C(=O)NCC2CC2)cc1` [GW775610], the “%Inh” value in the assay with MAP3K15, in the assay with MAP3K1, in the assay with MAP3K2, in the assay with MAP3K3, in the assay on MAP3K4 and in the assay with MAP4K2 was 0% each time. In addition, the “%Inh” value with MAP4K3 was found to be 11%; in the assay on MAP4K4, 0%; in the assay with MAP4K5 it was 26%; in the assay with MAPKAPK2 it was 12%.

Consider `COc1cccc2c(-c3ccncc3)c(-c3ccc(F)cc3)nn12` [GW468513], for which the “%Inh” value in the assay on MAP3K15 amounted to 0%; with MAP3K1, 5%; with MAP3K2, 3%; in the assay with MAP3K3, 0%; in the assay with MAP3K4, 6%; with MAP4K2, 0%. Also, the “%Inh” value in the assay with MAP4K3 is on record as 0%; with MAP4K4, 33%; in the assay with MAP4K5, 2%; in the assay with MAPKAPK2 it was 13%.

As for `COc1cc(Nc2ccnc3cc(-c4ccncc4)ccc23)cc(OC)c1OC.Cl` [GW494610], the “%Inh” value came to 7% with MAP3K15; 8% with MAP3K1; 25% in the assay with MAP3K2; 30% with MAP3K3; 0% in the assay with MAP3K4; 13% in the assay on MAP4K2. Besides, the “%Inh” value with MAP4K3 worked out at 0%; in the assay on MAP4K4, 83%; in the assay on MAP4K5, 55%; in the assay with MAPKAPK2, 13%.

Take `CC(=O)Nc1cn2nc(Oc3cccc(NC(=O)c4cccc(C(F)(F)F)c4)c3)ccc2n1`: the “%Inh” value in the assay with MAP3K15 amounted to 0%; in the assay with MAP3K1, 0%; with MAP3K2 it was 0%; in the assay on MAP3K3, 22%; in the assay with MAP3K4 it was 19%; in the assay on MAP4K2 it was 0%. Further, the “%Inh” value came to 91.7% with MAP4K3, 36% in the assay with MAP4K4, 90% in the assay on MAP4K5 and 0% with MAPKAPK2.

Regarding `Cc1cc(-c2ccnc(Nc3cccc(C#N)c3)n2)cc(C)c1O` [GSK1440913], the “%Inh” value in the assay on MAP3K15 came to 0%; with MAP3K1, 22%; in the assay on MAP3K2, 2%; with MAP3K3 it was 1%; with MAP3K4, 18%; with MAP4K2 it was 30%. The “%Inh” value in the assay with MAP4K3 stood at 18%; in the assay on MAP4K4 it was 76%; in the assay with MAP4K5, 12%; in the assay with MAPKAPK2 it was 0%.

`CCOc1nccc(-c2c(-c3ccc(F)cc3)ncn2C2CCNCC2)n1` [SB-249175]: the “%Inh” value with MAP3K15 was determined as 57%; in the assay with MAP3K1 it was 42%; in the assay on MAP3K2, 10%; in the assay on MAP3K3, 7%; with MAP3K4, 11%; in the assay with MAP4K2, 100%. In addition, the “%Inh” value in the assay on MAP4K3 is 0%; with MAP4K4, 31%; with MAP4K5, 27%; in the assay on MAPKAPK2, 0%.

For the compound `CC(C)NCC(Cc1ccccc1)NC(=O)c1cc(Br)c(-c2ccnc3[nH]ccc23)s1.Cl.Cl` (stereo not shown) [GSK1383281], the “%Inh” value in the assay with MAP3K15 is listed as 0%; with MAP3K1 it was 0%; with MAP3K2, 34%; in the assay on MAP3K3 it was 0%; in the assay with MAP3K4 it was 0%; in the assay on MAP4K2, 0%. The “%Inh” value in the assay with MAP4K3 is 0%; with MAP4K4, 27%; in the assay on MAP4K5, 0%; with MAPKAPK2 it was 0%.

For `Nc1ncc(-c2ccc3nccc(-c4ccncc4)c3c2)cc1S(=O)(=O)N1CCCCC1` [GSK1693850], the “%Inh” value with MAP3K15 is 0%; with MAP3K1 it was 9%; in the assay on MAP3K2, 0%; in the assay on MAP3K3, 1%; with MAP3K4 it was 14%; in the assay with MAP4K2 it was 16%. The “%Inh” value in the assay on MAP4K3 came out at 0%; in the assay on MAP4K4, 5%; in the assay with MAP4K5, 6%; in the assay on MAPKAPK2 it was 5%.

For `COc1ccc(NC(=O)c2ccoc2)cc1-c1ccc(C(=O)NCC2CC2)cc1` [GW810437], the “%Inh” value was found to be 4% in the assay on MAP3K15; 13% in the assay on MAP3K1; 9% with MAP3K2; 0% in the assay with MAP3K3; 6% in the assay on MAP3K4; 10% in the assay on MAP4K2. Also, the “%Inh” value in the assay with MAP4K3 turned out to be 0%; in the assay on MAP4K4, 0%; in the assay with MAP4K5, 7%; in the assay with MAPKAPK2 it was 0%.

With `COc1cccc(CC(=O)N2CCc3cc(-c4cn(C)c5ncnc(N)c45)ccc32)c1` [GSK2608899], the “%Inh” value with MAP3K15 amounted to 13%; in the assay with MAP3K1, 20%; with MAP3K2 it was 82%; in the assay on MAP3K3 it was 49%; in the assay with MAP3K4 it was 77%; in the assay on MAP4K2, 38%. Moreover, the “%Inh” value with MAP4K3 is 78%; in the assay on MAP4K4, 0%; in the assay with MAP4K5, 84%; with MAPKAPK2, 21%.

As to `O=C(O)C(F)(F)F.O=c1[nH]ccc2nc(N[C@@H]3CCNC3)nc(Nc3ccc4c(c3)S(=O)(=O)CC4)c12` [GSK2181306], the “%Inh” value is recorded as 49% in the assay on MAP3K15; 28% with MAP3K1; 85% with MAP3K2; 76% in the assay with MAP3K3; 34% in the assay with MAP3K4; 100% in the assay with MAP4K2. For the same compound, the “%Inh” value in the assay on MAP4K3 is on record as 96%; in the assay on MAP4K4 it was 92.6%; in the assay with MAP4K5, 95.6%; with MAPKAPK2, 33%.

Regarding `Cl.Cl.NCC(NC(=O)c1cc(-c2cccnc2)c(-c2ccnc3[nH]ccc23)s1)c1ccccc1` (stereo not shown) [GSK1323434], the “%Inh” value stood at 0% with MAP3K15; 7% with MAP3K1; 3% in the assay on MAP3K2; 0% in the assay with MAP3K3; 0% in the assay with MAP3K4; 41% in the assay on MAP4K2. The “%Inh” value in the assay with MAP4K3 is 0%; with MAP4K4, 82%; in the assay on MAP4K5, 0%; with MAPKAPK2, 6%.

For `Cn1cc(-c2ccc3c(c2)CCN3C(=O)Cc2cc(F)cc(F)c2F)c2c(N)ncnc21` [GSK2634140], the “%Inh” value was 7% with MAP3K15; 10% with MAP3K1; 87% with MAP3K2; 50% with MAP3K3; 80% in the assay on MAP3K4; 0% with MAP4K2. Besides, the “%Inh” value amounted to 78% in the assay with MAP4K3, 0% in the assay with MAP4K4, 81% in the assay with MAP4K5 and 7% with MAPKAPK2.

For the compound `N#Cc1cnc2cc(-c3cnc(CNCCN4CCOCC4)s3)ccc2c1Nc1ccc(Oc2ccccc2)cc1` [GW664114], the “%Inh” value in the assay on MAP3K15 is given as 0%; with MAP3K1, 19%; in the assay on MAP3K2, 65%; in the assay with MAP3K3, 86%; with MAP3K4, 99.2%; in the assay with MAP4K2, 71%. Further, the “%Inh” value in the assay with MAP4K3 came out at 98.9%; in the assay on MAP4K4, 98.1%; with MAP4K5, 99.6%; in the assay on MAPKAPK2 it was 14%.

Consider `Nc1cccc(-c2ccc3c(N)n[nH]c3c2)c1` [GSK2193613], for which the “%Inh” value is 0% with MAP3K15; 100% with MAP3K1; 0% with MAP3K2; 0% with MAP3K3; 4% with MAP3K4; 91.1% in the assay with MAP4K2. Besides, the “%Inh” value in the assay on MAP4K3 is 1%; with MAP4K4, 19%; in the assay with MAP4K5, 0%; in the assay on MAPKAPK2 it was 0%.
